Only some compounds are listed: those with a hit (about 2.5% of all), similar ones and a draw of the others.
Cruzain inh noDet – blocks cruzain activity in detergent-free assay | P25779 | purified cruzain, Z-FR-AMC fluorescence, no detergent | Potency, µM, hits mostly inhibitors | 200,000 tested, 2.3% active; also: nearly all actives have a fitted effect of over 40% in size
Target sequence (P25779 123-467 limits assumed): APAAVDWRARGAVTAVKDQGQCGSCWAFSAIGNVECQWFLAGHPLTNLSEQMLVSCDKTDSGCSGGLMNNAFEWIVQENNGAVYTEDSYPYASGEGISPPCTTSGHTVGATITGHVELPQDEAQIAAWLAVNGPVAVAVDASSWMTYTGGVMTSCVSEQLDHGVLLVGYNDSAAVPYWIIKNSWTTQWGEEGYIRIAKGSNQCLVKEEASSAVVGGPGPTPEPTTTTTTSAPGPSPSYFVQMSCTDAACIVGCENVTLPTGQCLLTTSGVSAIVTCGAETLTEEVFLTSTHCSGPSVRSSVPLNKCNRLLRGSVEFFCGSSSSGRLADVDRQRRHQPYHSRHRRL
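Purified cruzain at 1.5 nM, pre-incubated 15 min with compound at room temperature in 100 mM sodium acetate pH 5.5, 5 mM DTT, 0.00005% Triton X-100. Reaction started with 2 uM Z-FR-AMC; AMC fluorescence increase over 60 s gives rate.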
Cruzain inh Det – cruzain (T. cruzi) inhibition with detergent; P25779; purified cruzain, Z-FR-AMC fluorescence, 0.01% Triton; Potency, µM, hits mostly inhibitors; 200,000 tested, 0.43% active; AID 1478; also: nearly all actives have a fitted effect of over 40% in size
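15 min RT preincubation of 1.5 nM cruzain with compound, then 2 uM Z-FR-AMC added; kinetic AMC fluorescence, 60 s delta. Triton X-100 0.01%, pH 5.5.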
A number is an active result; i = inactive; ? = inconclusive. Calls follow the shape of the dose curve; as a rule, active = well fitted curve in the direction sought with a large enough effect; inconclusive = small, poorly fitted or top-dose-only effect, or another doubt; inactive = no such curve, though single readings can be large; an effect the other way counts as inactive or inconclusive.

SMILES	Cruzain inh noDet	Cruzain inh Det
S=C([S-])NCCNC(=S)[S-].[Zn+2]	?	32µM
O=C(CN1C(=O)COc2ccc(S(=O)(=O)N3CCCC3)cc21)NCCc1ccc(Cl)cc1	i	i
C[C@@H](C(=O)Nc1ccc2ccccc2c1)[C@H]1C[C@]1(C)[C@H](NC(=O)Oc1ccc(F)cc1)c1ccccc1	16µM	i
COc1cc(/C=C(\C#N)c2nc3ccc(C)cc3[nH]2)c([N+](=O)[O-])cc1OC	?	i
CN(C)CCSCCO	i	i
O=C1NC(=Nc2ccc(Cl)cc2)/C(=C/c2ccco2)S1	5µM	i
CCOC(=O)c1ccc(NC(=O)CC2S/C(=N/N=C/c3c[nH]c4ccccc34)NC2=O)cc1 (stereo unspecified)	?	i
COc1cc(NC(=O)COC(=O)CNC(=O)c2ccc(C)cc2)c(C)cc1[N+](=O)[O-]	13µM	13µM
COC(=O)c1c(NC(=O)CSc2nnnn2-c2ccccc2)sc2c1CCC(C(C)(C)C)C2 (stereo unspecified)	6.3µM	i
COc1cccc(CCNc2ncnc3c2nnn3C)c1	i	i
Fc1ccc(CNc2cc(-c3ccccc3)nc3nncn23)cc1	i	i
CCC(=O)N1CCc2cc(Br)cc(S(=O)(=O)N3CCC(C(=O)Nc4ccccc4CC)CC3)c21	?	i
CCOc1cc2[nH]c(=O)n(CCCCC(=O)N3CCN(c4ccc(OC)cc4)CC3)c(=O)c2cc1OCC	i	i
COc1ccc(-c2cc3nnc(-c4ccccc4)nc3s2)cc1	3.2µM	i
COc1ccc(OC)c(Nc2nc(-c3sc(NC(=O)c4ccccc4)nc3C)cs2)c1	?	i
COc1ccc(-n2nc(C(=O)Nc3ccc(C)cn3)c3c4ccccc4n(C)c3c2=O)cc1	i	i
Cc1ccc(F)cc1NC(=O)Cn1c(=O)nc(-c2ccccc2F)c2cc(Cl)ccc21	i	i
O=C1C=CC(=O)c2c(O)cccc21	7.9µM	i
COc1ccc(N2CCN(S(=O)(=O)c3cccc(C(F)(F)F)c3)CC2)cc1	i	i
C/C(CCN1CCc2nc(-c3ccccc3)c(-c3ccccc3)cc2C1)=N\O[C@@H](C)c1cc(-c2c(C)cc(C)cc2C)no1	20µM	i
Cc1cccc(N=C2NC(=O)S/C2=C\c2ccco2)c1	?	i
COc1cc(Cl)c(C)cc1NC(=O)CC1Oc2ccccc2NC1=O (stereo unspecified)	i	i
O=C(N/N=C\c1ccc(-c2ccccc2[N+](=O)[O-])o1)C1COc2ccccc2O1 (stereo unspecified)	?	i
C=C1c2ccccc2O[C@H](C(=O)OCC)C1OC (mixture of isomers)	i	i
CCCCC/C=C\C[C@@H](O)/C=C/C=C\CCC(=O)O	i	i
SMILES	Cruzain inh noDet	Cruzain inh Det
CCCC(=O)NC(=S)Nc1ccccc1C(F)(F)F	i	i
O=c1cc(-c2ccccc2)n2c(SCc3ccc(Br)cc3)nnc2[nH]1	i	i
COc1cc(NC(=O)COC(=O)CNC(=O)c2ccc(Cl)cc2)c(C)cc1[N+](=O)[O-]	10µM	13µM
Cc1cc(Cl)ccc1OCC(=O)Nn1c(C)ccc1C	2.51µM	i
CCc1ccccc1NC(=O)CCC(=O)OCC(=O)c1ccc(-c2ccccc2)cc1	16µM	i
O=S(=O)(c1ccc(F)cc1)n1ccc(-c2cccc(OCc3c(F)cccc3Cl)c2)n1	i	i
COC(=O)c1c(NC(=O)CSc2nnnn2-c2ccccc2)sc2c1CCC(C)C2 (stereo unspecified)	20µM	i
COC(=O)c1sc(-c2ccccc2)cc1NC(=O)Nc1ccc(Cl)cc1	?	i
CCOc1ccc(/C=C/c2nc3ccccc3n2S(=O)(=O)c2cccc(Cl)c2)cc1	i	i
CCOC(=O)CNC(=O)O[C@@H]1C(=O)c2cc(OC)ccc2O[C@H]1c1cccc(OC)c1	i	i
O=C(Nc1ccc(F)cc1)c1sc2cc(C(F)(F)F)cnc2c1-c1cccs1	25µM	i
Cc1ccccc1OCC(=O)Nc1ccc(S(=O)(=O)N(Cc2ccccc2)c2ccccc2)cc1	i	i
CC[C@H](C)[C@H](NC(=O)[C@H](Cc1ccc(O)cc1)NC(=O)[C@@H](N)C(C)C)C(=O)N[C@@H](Cc1cnc[nH]1)C(=O)N1CCC[C@H]1C(=O)N[C@@H](Cc1ccccc1)C(=O)O	15.8µM	14.1µM
Cc1cc(C)c2nc(NNC(=O)c3cc(-c4cccs4)nc4ccccc34)sc2c1	?	i
Cc1nn(C)c(Cl)c1S(=O)(=O)N[C@@H](c1ccccc1)[C@]1(C)C[C@H]1[C@@H](C)C(=O)Nc1ccc2ccccc2c1	i	i
Cc1ccc(S(=O)(=O)c2nc(-c3ccco3)oc2SCC(=O)c2ccc(Cl)cc2)cc1	?	i
CCCOc1ccc(/C=N/Nc2ccccc2[N+](=O)[O-])c(OCCC)c1	?	i
Cc1nc2c(c(C)nn2-c2ccccc2)c(C)c1CCC(=O)Nc1ccc(F)cc1	i	i
Cc1ccc(NC(=O)Cn2cnc3sc(C(=O)O)c(C)c3c2=O)cc1Cl	i	0.0063µM
COC(=O)c1c(NC(=O)COc2ccccc2Cl)sc2c1CCC(C(C)(C)C)C2 (stereo unspecified)	i	i
CCc1ccc(Cc2cnc(NC(=O)c3ccc4c(c3)CC(c3ccccc3)OC4=O)s2)cc1 (stereo unspecified)	?	i
Cc1cc(Cl)ccc1OCC(=O)O	i	i
COc1ccc(NC(=O)c2nc(S(C)(=O)=O)ncc2N(Cc2ccc(C)cc2)Cc2ccco2)cc1Cl	10µM	i
COc1ccc(CCNc2nc(SCc3ccccc3Cl)nc3ccccc23)cc1OC	i	i
COc1ccc(OC)c(C2C=C(C34CC5CC(CC(C5)C3)C4)NC(=S)N2)c1 (stereo unspecified)	25µM	i
SMILES	Cruzain inh noDet	Cruzain inh Det
CC(C)(Oc1ccc(Cl)cc1)C(=O)Nc1nnc2n1CCS2	i	i
CCOC(=O)C1CCN(C(=O)CN2c3ccc(C(C)C)cc3-c3ccccc3S2(=O)=O)CC1	?	i
Cc1sc(NC(=O)c2ccc(OCC(C)C)cc2)c(C(N)=O)c1-c1ccc(Cl)cc1Cl	10µM	?
Cn1nnnc1Sc1ncnc2scc(-c3ccc(F)cc3)c12	i	i
COc1ccc2c(c1)CC/C(=C/c1ccco1)C2=O	20µM	22µM
O=S(=O)(c1ccc2nc(Nc3ccc(Br)cc3F)ccc2c1)N1CCCCC1	i	i
COc1cc(C(=O)N(Cc2ccc(F)cc2)Cc2ccco2)cc(OC)c1OC	?	i
COc1ccccc1NC(=O)CCC(=O)c1ccc(-c2ccccc2)cc1	i	i
O=C(NCc1cccnc1)c1sc2cc(Cl)ccc2c1Cl	i	i
CN(C)CCC(C#N)(c1ccccc1)c1ccccc1	i	i
CCCCCCc1cc2cc(S(=O)(=O)c3ccc(F)c(Cl)c3)c(=O)oc2cc1O	20µM	i
Cc1c(Cl)cccc1NS(=O)(=O)c1ccc2[nH]cc(C(=O)NC3CCCC3)c(=O)c2c1	?	i
COc1ccccc1CNC(=O)c1cnc2sc(N3CCCCCC3)nn2c1=O	i	i

Assay outcomes (PubChem)
